The panel holds about 83,000 compounds, 20% with a hit somewhere; the sample as a whole holds those more often.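 Interpretation: 100, growth as untreated; towards 0, rising growth inhibition; 0, no net growth; 0 to -100, cell death. Compounds scoring below 10 were considered active.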 A number with no mark means an inactive call. Calls of active or inactive are those of the source.

Among the data in PubChem BioAssay (NCI) are growth values, retold here.

This assay concerns 786-0 renal. As to the kind of experiment: NCI-60 one-dose screen, 48 h (100 = growth as untreated, 0 = no growth, -100 = all killed). The following applies: 10 µM unless noted.
In the case of `C/C=C(\C)C(C(=O)NC1CCCCC1)N(C(=O)C1CCc2cc(F)ccc2O1)c1ccc(Cl)cc1` (centres undefined), the growth was 101%.
On to `N=C(N)c1ccc(-c2cc(Cl)cc(Cl)c2)cn1`, for which the growth was 95.3%.
To `COc1ccc(-c2cc(-c3ccccc3)nc(SCCCC(=O)NO)n2)cc1OC` belongs 0.761% (active); to `CCC(C)/C(=C\C#N)NCCCN/C(=C/C#N)C(C)CC` (centres undefined), 98.1%.
The result for `CC1=C(C#N)C(=O)NC(C)C1` (centres undefined) reads 97.6%; that for `COc1cccc(/C=C2\Oc3cc(OCCCN4CCCC4)ccc3C2=O)c1OC`, 98.5%; that for `COc1cc(C2C3=C(COC3=O)Nc3cc4c(cc32)CCC4)cc2c1OCO2` (centres undefined), 18.1%.
Turning to `CCN(CC)c1ccc(/C=C2\Oc3ccc(O)c(I)c3C2=O)cc1`, the growth was 73.6%.
`C=C(C)[C@@H]1CC[C@]2(C(=O)O)CC[C@]3(C)[C@H](CC[C@@H]4[C@@]5(C)C[C@@H](CC#Cc6ccc(C(F)(F)F)cc6)[C@H](O)C(C)(C)[C@@H]5CC[C@]43C)[C@@H]12`: the growth is 19.2%.
Take `COc1ccc2c(c1)[nH]c(=O)c1c3cccc(F)c3cn21`: the growth was 44.3%.
Consider `CCOC(=O)C1=C(C)NC(C)=C(C(=O)OCC)C1(C)C`, for which the growth is 88.2%.
To `COc1cccc(/C=C/C(=O)Nc2cc(OC)c3c(c2)OCO3)c1` belongs 91.3%; to `COc1cccc(-c2nc3sccn3c2-c2ccnc(NCCCNS(=O)(=O)c3ccc(F)cc3)c2)c1`, 56.8%.
On to `COc1ccc(S(=O)(=O)Nc2cc(/C=C\c3cc(OC)c(OC)c(OC)c3)cc(OC)c2OC)cc1`, for which the growth was 14%.
